The source of these data is PubChem BioAssay.

The nature of assay [1]: inhibitors of TNFa-induced NFkB p65 translocation, primary screen, imaging, HUVEC, MLSMR starter and 10KST1 sets (AID 438;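 active means inhibition above 20% together with a positive visual image hit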;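 further: compound added about 3h40 before a 20 min TNFalpha stimulation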;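 on inhibition: signal is the nuclear over cytoplasmic p65 intensity ratio per well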). The settings on record: HUVEC TNFa-induced p65 nuclear translocation; cell count: measured here: nuclei count (cytotoxicity indicator), at 2.08 µM; inhibition: at 2 µM, stronger effect = higher value, 0% TNFa-plus-vehicle, 100% no-TNFa wells.
Assay [2] is described as follows: inhibitors of mutant huntingtin aggregation, primary screen, imaging, exon1htt(103Q)mCFP cells, high-content imaging (AID 483;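 active means visual image review flags a hit and inhibition of aggregation exceeds 20%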;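 further: compound exposure lasted 3 days before fixation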;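 on nuclei count: percent of the per-plate median nuclei count of sample wells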). The settings on record: exon1htt(103Q)mCFP cell line, aggregate imaging, at 2 µM; inhibition of aggregation: stronger effect = higher value; nuclei count: measured here: cell count, toxicity.
A short description of assay [3]: inhibitors of E-selectin induction by TNFa, primary screen, imaging, HUVEC, immunofluorescence, MLSMR starter and 10KST1 sets (AID 487).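 On inhibition: signal is fraction of cell area covered by stained E-selectin grains.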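 On nuclei count: 100% = median nuclei count of all wells on the same plate.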 The settings on record: HUVEC TNFalpha-induced E-selectin immunofluorescence imaging, at 2 µM; inhibition: stronger effect = higher value; nuclei count: measured here: cell number, toxicity.
For assay [4], the target named is Voltage-gated potassium channel subunit beta-2 (Rattus norvegicus) (UniProt P62483). The assay can be described thus: KvBeta enzyme negative modulators, primary screen, biochemical, NADPH fluorescence (AID 622;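 active means fluorescence slope higher than the sample average by over 3 SD, cut at about -0.22 in these data, passing the limit was not always enough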;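 further: slope of raw intensity against log time taken from 70 to 1610 s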). Conditions: recombinant KvBeta, 4-cyanobenzaldehyde reduction, at 10 µM, stronger effect = higher value.
Chain of Voltage-gated potassium channel subunit beta-2 (Rattus norvegicus) (P62483 whole entry, looked up): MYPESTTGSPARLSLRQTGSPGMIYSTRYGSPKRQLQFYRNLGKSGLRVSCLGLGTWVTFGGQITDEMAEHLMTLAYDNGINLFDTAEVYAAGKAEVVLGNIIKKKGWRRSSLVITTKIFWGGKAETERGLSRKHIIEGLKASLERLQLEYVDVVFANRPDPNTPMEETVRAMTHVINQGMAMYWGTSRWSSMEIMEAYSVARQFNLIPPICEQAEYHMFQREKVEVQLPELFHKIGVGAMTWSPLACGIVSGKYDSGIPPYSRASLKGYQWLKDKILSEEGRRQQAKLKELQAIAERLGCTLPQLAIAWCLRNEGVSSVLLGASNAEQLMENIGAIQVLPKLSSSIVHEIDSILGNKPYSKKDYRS
For assay [5] the target is unchanged. Description: KvBeta positive modulators, primary screen, biochemical, NADPH fluorescence (AID 623;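 active means NADPH fluorescence slope more negative than the mean of all samples by about 3 SD, 99.7% confidence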;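 further: fluorescence intensity change per second fitted from 20 to 320 s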). Conditions: Recombinant KvBeta, NADPH fluorescence decrease slope, 10 min; at 10 µM; stronger effect = lower value.
The target of assay [6] is Alpha-2C adrenergic receptor (Homo sapiens) (UniProt P18825). Description: modulators of alpha2C/GIRK thallium flux, primary screen, cell-based, HEK293 alpha2C/GIRK1/2 (AID 624;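 active means fluorescence slope after compound addition differing from the mean of all screened samples at 99.7% confidence, in either direction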;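 further: slope of fluorescence ratio to pre-addition baseline per second over 15 to 24 s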). The settings on record: thallium flux BTC fluorescence, at 10 µM, actives lie on both sides.
Chain of Alpha-2C adrenergic receptor (Homo sapiens) (P18825 whole entry, looked up): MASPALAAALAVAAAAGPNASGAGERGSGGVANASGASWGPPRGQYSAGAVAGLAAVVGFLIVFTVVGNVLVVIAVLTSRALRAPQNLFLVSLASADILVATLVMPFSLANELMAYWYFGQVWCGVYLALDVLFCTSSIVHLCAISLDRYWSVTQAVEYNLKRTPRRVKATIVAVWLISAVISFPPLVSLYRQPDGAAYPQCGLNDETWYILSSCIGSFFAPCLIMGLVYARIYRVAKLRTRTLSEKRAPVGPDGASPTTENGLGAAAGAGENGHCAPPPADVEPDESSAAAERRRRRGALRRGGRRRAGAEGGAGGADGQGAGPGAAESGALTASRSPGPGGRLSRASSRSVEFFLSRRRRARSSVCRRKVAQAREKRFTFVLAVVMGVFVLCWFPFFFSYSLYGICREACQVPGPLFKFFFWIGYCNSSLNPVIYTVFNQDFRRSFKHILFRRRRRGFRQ
A short description of assay [7]: inhibitors of Sendai virus-induced IRF3 signaling, primary screen, TLR/RLR signaling modifier project, cell-based, Sendai virus stimulus, luciferase, 10K MLSCN set (AID 602276;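 active means inhibition at or above 50% at 10 µM; inactive means inhibition below 50%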;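 further: firefly luciferase from ISG56 promoter only with Renilla not read in this screen; 0% = Sendai virus plus DMSO and 100% = medium plus DMSO without virus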). The settings on record: HEK293 RL24 IRF3 luciferase reporter, at 10 µM, stronger effect = higher value. (A reporter such as luciferase makes a cellular process visible.)
Assay [8] in a line: inhibitors of poly I:C-induced TLR3 signaling, primary screen, cell-based, poly I:C stimulus, luciferase, 10K MLSCN set (AID 602277;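 active means inhibition of the reporter signal at or above 50%; inactive means inhibition below 50%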). The settings on record: HEK293-TLR3 RL24 IRF3 luciferase reporter, at 10 µM, stronger effect = higher value.

Activity calls are given as the source filed them.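 How the source made its calls, unless noted: active means visually confirmed hit in the image check and inhibition above 20%; inconclusive means visually confirmed hit but inhibition not above 20%; inactive means no visual hit in the image check.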

A word on the inhibition: it is the change of the read-out against control, counted positive when it falls. On to `COc1cc(C(=O)Nc2cccc(-c3nc4cc(C)ccc4o3)c2)cc(OC)c1OC`, for which the cell count in assay [1] came to 507. Also, the inhibition in assay [1] was 7% (inactive); in assay [3], -126% (inactive); in assay [7], 0.465% (inactive); in assay [8] it was -22.5% (inactive). The inhibition of aggregation in assay [2] was -1.2% (inactive). The nuclei count in assay [2] was found to be 90.7%; in assay [3], 126%. In assay [4], the fluorescence slope is -0.582 (inactive). Also, the NADPH fluorescence slope in assay [5] is -3.2e-05 (inactive). Besides, the slope in assay [6] is 0.0093 (inactive).

With `CCN1CCN(C(=O)Cn2ncc3ccsc3c2=O)CC1`, the cell count in assay [1] is 697. In addition, the inhibition in assay [1] is -1.8% (inactive); in assay [3], -54.3% (inactive); in assay [7], 3.05% (inactive); in assay [8], 26.3% (inactive). In assay [2], the inhibition of aggregation was 27.4% (inactive). For the same molecule, the nuclei count in assay [2] amounted to 96.5%; in assay [3] it was 120%. For the same molecule, in assay [4], the fluorescence slope is -0.571 (inactive). Moreover, in assay [5], the NADPH fluorescence slope is -8e-06 (inactive). In assay [6], the slope is 0.00578 (inactive).

For `Cc1ccc(C(=O)N2CCN(C(=O)c3ccc(C)c(C)c3)C(C)C2)cc1C` (centres undefined), the cell count in assay [1] was 409. Also, the inhibition in assay [1] was -0.7% (inactive); in assay [3] it was -179% (inactive); in assay [7], 4.92% (inactive); in assay [8] it was 22.7% (inactive). Moreover, the inhibition of aggregation in assay [2] was -2.3% (inactive). Besides, the values for the nuclei count in assay [2] and in assay [3] were 94.3% and 200%, respectively. For the same molecule, the fluorescence slope in assay [4] was -0.264 (inactive). Further, in assay [5], the NADPH fluorescence slope is -5.3e-05 (inactive). In addition, in assay [6], the slope is 0.00164 (inactive).

For `O=C(NC1CCCC1)C1CCCN(S(=O)(=O)c2cccc3cccnc23)C1` (centres undefined), in assay [1], the cell count worked out at 617. Moreover, the inhibition was 6.6% (inactive) in assay [1], -68.3% (inactive) in assay [3], -0.271% (inactive) in assay [7] and 28.5% (inactive) in assay [8]. Besides, the inhibition of aggregation in assay [2] was 3.4% (inactive). Moreover, the figures for the nuclei count in assay [2] and in assay [3] were 107% and 132%, respectively. Besides, in assay [4], the fluorescence slope is -0.594 (inactive). In addition, the NADPH fluorescence slope in assay [5] is -3.8e-05 (inactive). In assay [6], the slope is 0.00653 (inactive).

In the case of `Cc1cc(N2CCOCC2)nc2ccc(NC(=O)C3CCC(C)CC3)cc12` (centres undefined), the cell count in assay [1] is 434. In addition, the inhibition is -2.7% (inactive) in assay [1], -132% (inactive) in assay [3], -9.82% (inactive) in assay [7] and -31.3% (inactive) in assay [8]. Moreover, the inhibition of aggregation in assay [2] was -22.1% (inactive). The nuclei count in assay [2] is 127%; in assay [3], 123%. Further, the fluorescence slope in assay [4] was -0.549 (inactive). The NADPH fluorescence slope in assay [5] was 1.5e-05 (inactive). The slope in assay [6] was 0.00409 (inactive).

On to `COC(=O)c1cc(OC)c(OC)cc1NC(=O)CCC1CCCC1`, for which the cell count in assay [1] turned out to be 452. For the same molecule, the inhibition was 3.7% (inactive) in assay [1], -78.6% (inactive) in assay [3], 12.6% (inactive) in assay [7] and 22.5% (inactive) in assay [8]. Also, in assay [2], the inhibition of aggregation was 14.1% (inactive). For the same molecule, the nuclei count stood at 104% in assay [2] and 101% in assay [3]. The fluorescence slope in assay [4] was -0.637 (inactive). Besides, the NADPH fluorescence slope in assay [5] was -1e-05 (inactive). The slope in assay [6] was 0.00682 (inactive).

With `O=C(NCCN1CCCCCC1)c1ccc(CS(=O)(=O)c2ccc(Br)cc2)o1`, the cell count in assay [1] worked out at 591. Also, the inhibition was -0.5% (inactive) in assay [1], -63.4% (inactive) in assay [3], -15.7% (inactive) in assay [7] and 16.4% (inactive) in assay [8]. Moreover, in assay [2], the inhibition of aggregation was -28.3% (inactive). Further, the nuclei count amounted to 98.6% in assay [2] and 103% in assay [3]. Moreover, the fluorescence slope in assay [4] was -0.445 (inactive). Further, the NADPH fluorescence slope in assay [5] is 1.2e-05 (inactive). Moreover, the slope in assay [6] is 0.00438 (inactive).

Turning to `CCOC(=O)Cn1nnc(-c2ccc(SC)cc2)n1`, the cell count in assay [1] was determined as 729. In addition, the inhibition is -6.9% (inactive) in assay [1], -69.2% (inactive) in assay [3], 11.7% (inactive) in assay [7] and 16.7% (inactive) in assay [8]. In assay [2], the inhibition of aggregation is -11.1% (inactive). For the same molecule, the values for the nuclei count in assay [2] and in assay [3] were 102% and 116%, respectively. The fluorescence slope in assay [4] is -0.329 (inactive). Moreover, the NADPH fluorescence slope in assay [5] is -6.5e-05 (inactive). In assay [6], the slope is 0.00483 (inactive).

Consider `O=S1(=O)CC(N2CCCCC2)C(N2CCCCC2)C1` (centres undefined), for which the cell count in assay [1] stood at 394. The inhibition was 3.6% (inactive) in assay [1], -31.5% (inactive) in assay [3], 15.3% (inactive) in assay [7] and 32.7% (inactive) in assay [8]. The inhibition of aggregation in assay [2] was 0.2% (inactive). Further, the nuclei count in assay [2] was 110%; in assay [3] it was 107%. Further, the fluorescence slope in assay [4] is -0.587 (inactive). Besides, the NADPH fluorescence slope in assay [5] is -1.5e-05 (inactive). The slope in assay [6] was 0.00686 (inactive).

`COc1ccc(N2CCN(CCCNC(=O)CC3Oc4ccc(C)cc4NC3=O)CC2)cc1` (centres undefined): in assay [1], the cell count is 581. Also, the inhibition in assay [1] is 0.9% (inactive); in assay [3], -40.7% (inactive); in assay [7], 12.9% (inactive); in assay [8] it was 22.1% (inactive). In addition, the inhibition of aggregation in assay [2] is 11.6% (inactive). Also, the nuclei count in assay [2] was found to be 104%; in assay [3], 130%. For the same molecule, the fluorescence slope in assay [4] was -0.472 (inactive). For the same molecule, in assay [5], the NADPH fluorescence slope was 1.7e-05 (inactive). Besides, the slope in assay [6] was 0.00619 (inactive).

For `Cc1cc(C)nc(SCC(=O)Nc2ccc(S(=O)(=O)Nc3nccs3)cc2)n1`, the cell count in assay [1] is 312. The inhibition in assay [1] is 9% (inactive); in assay [3], -21.2% (inactive); in assay [7] it was 10% (inactive); in assay [8], 32.8% (inactive). In addition, in assay [2], the inhibition of aggregation is 5.3% (inactive). Moreover, the nuclei count was 97.6% in assay [2] and 116% in assay [3]. The fluorescence slope in assay [4] was -0.383 (inactive). Further, the NADPH fluorescence slope in assay [5] was -5.8e-05 (inactive). In addition, the slope in assay [6] was 0.00544 (inactive).

Consider `Cc1csc(NC(=O)c2cccs2)n1`, for which the cell count in assay [1] was 464. The inhibition in assay [1] is 1% (inactive); in assay [3] it was -47.5% (inactive); in assay [7], -38.4% (inactive); in assay [8] it was -103% (inactive). In addition, the inhibition of aggregation in assay [2] is 30.4% (inactive). The nuclei count in assay [2] stood at 83.3%; in assay [3], 99.5%. Further, in assay [4], the fluorescence slope is -0.506 (inactive). Also, the NADPH fluorescence slope in assay [5] was -4.8e-05 (inactive). Further, in assay [6], the slope was 0.00677 (inactive).

As for `Cc1cccc(C2CC(c3ccc(Cl)cc3)Nc3nc(N)nn32)c1` (centres undefined), the cell count in assay [1] was determined as 598. Moreover, the inhibition in assay [1] is -2.4% (inactive); in assay [3] it was -0.5% (inactive); in assay [7] it was 4.61% (inactive); in assay [8], 25.1% (inactive). For the same molecule, the inhibition of aggregation in assay [2] was 18.5% (inactive). For the same molecule, the figures for the nuclei count in assay [2] and in assay [3] were 58.9% and 102%, respectively. Besides, the fluorescence slope in assay [4] was -0.525 (inactive). Further, the NADPH fluorescence slope in assay [5] is -4.5e-05 (inactive). For the same molecule, the slope in assay [6] is 0.00816 (inactive).

Take `CC(=O)NC(Cc1ccccc1)C(=O)NC1CCN(C(=O)c2cnccn2)CC1` (centres undefined): in assay [1], the cell count was 991. For the same molecule, the inhibition was -1% (inactive) in assay [1], -54.3% (inactive) in assay [3], 12.1% (inactive) in assay [7] and 28.6% (inactive) in assay [8]. The inhibition of aggregation in assay [2] was -7% (inactive). For the same molecule, the nuclei count in assay [2] came out at 136%; in assay [3] it was 120%. Further, the fluorescence slope in assay [4] was -0.48 (inactive). In addition, the NADPH fluorescence slope in assay [5] is -2.5e-05 (inactive). For the same molecule, in assay [6], the slope was 0.00556 (inactive).
